Screening results deposited in PubChem by several laboratories.
Most compounds without a hit are left out; they make up all but 4.3% or so of the library.
HIF-2a inh = HIF-2a inhibition. 786-0 RCC cells HIF-2a reporter, luciferase luminescence, overnight. inhibition, % at 18.8 µM. hit rate 0.72% among 360,000;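 active = inhibition of the luminescence signal of 40% or more relative to plate controls, in a single-dose primary screen at 18.75 µM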
KKLEB cytotox = CF airway cell cytotoxicity counter-screen; KKLEB CF airway cells viability, ATPlite luminescence, overnight; stronger effect = lower value; cells stimulated with P. aeruginosa culture filtrate; activity change (cytotoxicity), % at 5 µM; hit rate 0.36% among 360,000;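 active = corrected activity change at or below -50% at 5 µM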
Peg3 promoter = inhibitors of Peg3 promoter; HeLa PEG-Prom luciferase reporter, luminescence, overnight; inhibition, % at 20 µM; hit rate 1.7% among 360,000; AID 588405;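 active = inhibition of at least 50% at 20 µM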
CF NFkB block = blocks PAF-induced NF-kB reporter in cystic fibrosis cells; AID 588850; KKLEB NF-kB-GFP reporter, GFP fluorescence overnight; hit rate 0.86% among 360,000; inhibition, % at 5 µM;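 active = at least 50% inhibition at 5 µM, scaled per plate between neutral and stimulator controls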;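 note: PAF is a Pseudomonas aeruginosa culture filtrate used as stimulus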
MITF TRPM1 inh = MITF TRPM1 promoter inhibition in SK-MEL-5 cells; SK-MEL-5 TRPM1 promoter luciferase, 24 h; inhibition, % at 12.5 µM; hit rate 0.83% among 330,000;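 active = mean inhibition across replicates of 60% or more, whatever share of single replicates reaches that level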
CHOP inh = CHOP inhibition in unfolded protein response; hit rate 3.8% among 220,000; inhibition, % at 10 µM; CHO-K1 CHOP-promoter luciferase, tunicamycin-induced, 15-18 h; AID 2732;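 active = compounds that reduced the stress-induced luciferase reporter signal by more than about 70% of percent inhibition, limit read from the data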
A number is an active result.

Fc1ccc(CNc2nc(-c3ccccc3)nc3ccccc23)cc1 was read as HIF-2a inh inactive, KKLEB cytotox inactive, Peg3 promoter inactive, CF NFkB block inactive, MITF TRPM1 inh inactive and CHOP inh 73.
`CCOc1cc(N2CCOCC2)c(OCC)cc1NC(=O)c1nn(CC)c(=O)c2ccccc12` gave HIF-2a inh inactive, KKLEB cytotox inactive, Peg3 promoter 60.5, CF NFkB block inactive and MITF TRPM1 inh inactive.
Screening CC1/C(=C\c2ccc(Cl)cc2)C(=O)C2CC1C2(C)C (configuration not stated) returned HIF-2a inh inactive, KKLEB cytotox inactive, Peg3 promoter inactive, CF NFkB block inactive, MITF TRPM1 inh inactive and CHOP inh 76.
CCn1cc(C(=O)NCCCN2CCCC(C)C2)c(=O)c2cc(S(=O)(=O)N3CCc4ccccc4C3)ccc21 (configuration not stated) was read as HIF-2a inh inactive, KKLEB cytotox inactive, Peg3 promoter inactive, CF NFkB block inactive, MITF TRPM1 inh inactive and CHOP inh inactive.
`O=C(CN1C(=O)NC2(CCCC2)C1=O)NCCc1ccc(F)cc1` gave HIF-2a inh inactive, KKLEB cytotox inactive, Peg3 promoter inactive, CF NFkB block inactive and MITF TRPM1 inh inactive.
Screening NNC(=O)Nc1cccc(C(F)(F)F)c1 returned HIF-2a inh inactive, KKLEB cytotox inactive, Peg3 promoter inactive, CF NFkB block inactive, MITF TRPM1 inh inactive and CHOP inh inactive.
For O=C(N/N=C/c1c[nH]c2ccccc12)c1cccc(Cl)c1 the results were HIF-2a inh inactive, KKLEB cytotox inactive, Peg3 promoter inactive, CF NFkB block inactive and MITF TRPM1 inh inactive.
COc1cc(OC)c(OC)cc1/C=C1\CCC/C(=C\c2cc(OC)c(OC)cc2OC)C1=O was read as HIF-2a inh inactive, KKLEB cytotox inactive, Peg3 promoter 72, CF NFkB block inactive and MITF TRPM1 inh inactive.
`O=c1[nH]c(SCCOc2ccccc2)nc2ccccc12` gave HIF-2a inh inactive, KKLEB cytotox inactive, Peg3 promoter inactive, CF NFkB block inactive, MITF TRPM1 inh inactive and CHOP inh 77.
Screening NC(COCc1ccccc1)c1csc(Nc2nncc3ccccc23)n1 (configuration not stated) returned HIF-2a inh inactive, KKLEB cytotox inactive, Peg3 promoter inactive and CF NFkB block inactive.
Screening CC(C)Sc1ncnc2c1oc1ccccc12 returned HIF-2a inh inactive, KKLEB cytotox inactive, Peg3 promoter inactive, CF NFkB block inactive, MITF TRPM1 inh inactive and CHOP inh 75.
COc1ccc2c(c1)c1c(n2C)[C@@H]2CC=C(CO)[C@@H](C1)N2C was read as HIF-2a inh inactive, KKLEB cytotox inactive, Peg3 promoter inactive, CF NFkB block inactive and MITF TRPM1 inh inactive.
For O=C(OCC(=O)N(CCc1ccccc1)Cc1ccccc1)c1cccc(S(=O)(=O)N2CCOCC2)c1 the results were HIF-2a inh inactive, KKLEB cytotox inactive, Peg3 promoter inactive, CF NFkB block inactive and MITF TRPM1 inh inactive.
For CC(O)CNCCCOc1ccc(Cl)cc1C(C)(C)C (configuration not stated) the results were HIF-2a inh inactive, KKLEB cytotox inactive, Peg3 promoter 81, CF NFkB block inactive, MITF TRPM1 inh inactive and CHOP inh inactive.
`CCOc1ccc(-n2c(SCC(=O)N3CCc4ccccc43)nnc2-c2c[nH]c3ccccc23)cc1` gave HIF-2a inh inactive, KKLEB cytotox inactive, Peg3 promoter inactive, CF NFkB block inactive and CHOP inh inactive.
CC(C)COC(=O)N(C)c1ccc(C(O)(C(F)(F)F)C(F)(F)F)cc1 was read as HIF-2a inh inactive, KKLEB cytotox inactive, Peg3 promoter inactive, CF NFkB block inactive, MITF TRPM1 inh inactive and CHOP inh 93.4.
For COc1ccc2c(c1)C1(Nc3ccccc3-c3nc4ccccc4n31)C(=O)N2 (configuration not stated) the results were HIF-2a inh inactive, KKLEB cytotox inactive, Peg3 promoter inactive, CF NFkB block inactive, MITF TRPM1 inh inactive and CHOP inh inactive.
CC(C)(C)S(=O)N1Cc2cc(C(=O)Nc3ccc(-c4ccccc4)cc3)nc(-c3cccc(-c4cc5ccccc5o4)c3)c2[C@@H]1CCO (some centres not stated) was read as HIF-2a inh inactive, KKLEB cytotox inactive, Peg3 promoter 93 and CF NFkB block inactive.
O=C(CCCN1CCN(c2ccccc2)CC1)c1ccc(F)cc1 was read as HIF-2a inh inactive, KKLEB cytotox inactive, Peg3 promoter inactive and CF NFkB block inactive.
`CC1CCc2cc(F)ccc2N1C(=O)CCl` (configuration not stated) gave HIF-2a inh inactive, KKLEB cytotox inactive, Peg3 promoter inactive, CF NFkB block inactive, MITF TRPM1 inh inactive and CHOP inh 92.
Screening Clc1ccc(Nc2nc(C3CC3)cs2)cc1 returned HIF-2a inh inactive, KKLEB cytotox inactive, Peg3 promoter inactive, CF NFkB block inactive and CHOP inh 98.
`C=CCCC(=O)Nc1nc(C)c(-c2csc(Nc3cc(OC)ccc3OC)n2)s1` gave HIF-2a inh inactive, KKLEB cytotox inactive, Peg3 promoter inactive, CF NFkB block inactive, MITF TRPM1 inh inactive and CHOP inh 75.3.
For Cc1csc(=O)n1CC(=O)OCC(=O)NC(C)c1ccc(F)cc1 (configuration not stated) the results were HIF-2a inh inactive, KKLEB cytotox inactive, Peg3 promoter inactive, CF NFkB block inactive and MITF TRPM1 inh inactive.
For O=[N+]([O-])c1ccc(-c2c(O)c3ccccc3c3nc4ccccc4nc23)cc1 the results were HIF-2a inh inactive, KKLEB cytotox inactive, Peg3 promoter 52, CF NFkB block inactive, MITF TRPM1 inh inactive and CHOP inh inactive.
For CCN(CCNC(=O)Nc1ccc(Cl)cc1)c1ccccc1 the results were HIF-2a inh inactive, KKLEB cytotox inactive, Peg3 promoter inactive, CF NFkB block inactive, MITF TRPM1 inh inactive and CHOP inh 75.
Screening O=C(c1ccco1)N1CCN(C2CN(Cc3cn(Cc4ccccc4C(F)(F)F)nn3)S(=O)(=O)C2)CC1 (configuration not stated) returned HIF-2a inh inactive, KKLEB cytotox inactive, Peg3 promoter inactive and CF NFkB block inactive.
CC(=O)NC(c1ccc(C(C)C)cc1)c1c(O)ccc2ccccc12 (configuration not stated) was read as HIF-2a inh inactive, KKLEB cytotox inactive, Peg3 promoter inactive and CF NFkB block inactive.
`COc1ccc(C)cc1S(=O)(=O)NCCN1CCOCC1` gave HIF-2a inh inactive, KKLEB cytotox inactive, Peg3 promoter inactive, CF NFkB block inactive and MITF TRPM1 inh inactive.
For CC(=O)c1ccc(NC(=O)C(C)OC(=O)/C=C/c2ccco2)cc1 (configuration not stated) the results were HIF-2a inh inactive, KKLEB cytotox inactive, Peg3 promoter inactive, CF NFkB block inactive and MITF TRPM1 inh inactive.
